Structures can show the parent of a compound that is named as a salt.
Legend:
Experiment in all cases: Euclidean distance of Cell Painting phenotypic profile (signed KS, 77 features) to DMSO centroid (dimensionless distance); 5 or 10 uM (library dependent); higher = stronger phenotypic change vs DMSO (phenoactivity)
Settings in all cases: 48 h
[1] = system: 786-O
Summary of the method: (§1)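 Five cancer lines and a healthy fibroblast line received library compounds at 10 or 5 uM (library-dependent, 0.1% DMSO final) for 48 h. Stained cells were imaged confocally at 20X (9 fields/well). Harmony extracted 77 features, each scored as a signed Kolmogorov-Smirnov statistic against same-plate vehicle wells. Profiles were plate-position corrected, correlation-weighted and replicate-averaged at the top dose. Phenoactivity is the Euclidean distance from each profile to the median vehicle profile.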

[2] = system: A549
Summary of the method: as §1

[3] = system: DU145
Summary of the method: as §1

[4] = system: FB
Summary of the method: as §1

[5] = system: HEPG2
Summary of the method: as §1

[6] = system: OVCAR4
Summary of the method: as §1

SMILES | Euclidean distance [1] | Euclidean distance [2] | Euclidean distance [3] | Euclidean distance [4] | Euclidean distance [5] | Euclidean distance [6]
CC(C)n1nc(-c2ccc3oc(N)nc3c2)c2c(N)ncnc21 | 3.74 | 3.47 | 2.16 | 5.4 | 2.31 | 3.52
Cn1c(=O)c(F)c(Nc2ccc(I)cc2F)c2c(=O)n(C[C@@H](O)CO)cnc21 | 3.48 | 2.45 | 3.23 | 4.03 | 2.21 | 2.01
CN[C@@H]1[C@@H](O)[C@@H](O[C@@H]2[C@@H](O)[C@H](O[C@H]3O[C@H](CN)[C@@H](O)[C@H](O)[C@H]3O)[C@@H](N)C[C@H]2NC(=O)[C@@H](O)CN)OC[C@]1(C)O [Isepamicin Sulphate] | 1.12 | 0.946 | 0.819 | 1.14 | 0.94 | 1.65
N[C@@H](CCC(=O)O)C(=O)O [(S)-Glutamic acid] | 1.39 | 0.982 | 1.47 | 0.799 | 0.834 | 1.57
NC1=NCC2c3ccccc3Cc3ccccc3N12 (centres undefined) [Epinastine HCl] | 1.16 | 1.15 | 1.13 | 1.2 | 0.717 | 1.43
COCC(=O)Nc1cc(Sc2ccccc2)ccc1N=C(NC(=O)OC)NC(=O)OC [Febantel] | 0.969 | 0.892 | 0.944 | 1.06 | 1.09 | 1.15
Cc1ccc(S(=O)(=O)NC(=O)NN2CC3CCCC3C2)cc1 (centres undefined) [Gliclazide] | 1.36 | 0.771 | 1.24 | 1.14 | 1.07 | 1.65
O=c1c(-n2ccnn2)c[nH]n1-c1cc(N2CCOCC2)ncn1 [Molidustat (BAY 85-3934)] | 1.15 | 0.806 | 1.01 | 1.09 | 0.627 | 1.19
N#Cc1cc(NC(=O)C(=O)O)c(Cl)c(NC(=O)C(=O)O)c1 [Lodoxamide Tromethamine] | 1.61 | 1.34 | 0.792 | 1.06 | 0.894 | 1.01
CN(C)c1ccc2nc3ccc(=[N+](C)C)cc-3sc2c1 [Methylene Blue] | 2.57 | 2.62 | 1.71 | 3.26 | 2.63 | 2.92
Cc1cnc(C(=O)O)c[n+]1[O-] [Acipimox] | 1.86 | 0.99 | 0.959 | 0.682 | 1.59 | 0.964
Cc1nc(Nc2ncc(C(=O)Nc3c(C)cccc3Cl)s2)cc(N2CCN(CCO)CC2)n1 [Dasatinib hydrochloride] | 3.83 | 4.46 | 4.71 | 3.53 | 2.21 | 4.45
O=C(NC[C@H](O)CO)c1ccncc1Nc1ccc(I)cc1F | 2.39 | 2.67 | 2.49 | 3.7 | 1.53 | 2.4
NCCc1c[nH]cn1 [Histamine 2HCl] | 1.32 | 0.957 | 0.954 | 1.22 | 0.814 | 0.832
CN(C)CCC=C1c2ccccc2C=Cc2ccccc21 [Cyclobenzaprine HCl] | 1.1 | 1.26 | 1.14 | 1.88 | 1.52 | 1.16
N#CC[C@H](C1CCCC1)n1cc(-c2ncnc3[nH]ccc23)cn1 [Ruxolitinib Phosphate] | 1.96 | 1.67 | 1.41 | 1.39 | 1.1 | 1.26
O=C1Cc2cc(CCN3CCN(c4nsc5ccccc45)CC3)c(Cl)cc2N1 [Ziprasidone HCl] | 1.99 | 1.47 | 1.15 | 1.3 | 0.985 | 1.64
NC(=O)OCC(COC(N)=O)c1ccccc1 [Felbamate] | 1.13 | 0.883 | 0.57 | 1.58 | 0.405 | 0.882
CC1(N)CCN(c2cccnc2NC(=O)c2nc(-c3ncccc3C(F)(F)F)cnc2N)CC1 | 2.98 | 2.64 | 3.38 | 2.85 | 3.49 | 2.63
COc1cccc(CCc2ccccc2OCC(CN(C)C)OC(=O)CCC(=O)O)c1 (centres undefined) [Sarpogrelate hydrochloride] | 0.73 | 1.36 | 0.739 | 1.27 | 0.99 | 1.63
CC1=CC(=O)c2ccccc2C1=O [Menadione] | 1.12 | 0.782 | 0.587 | 1.16 | 0.759 | 2.12
CCCCN1CCCCC1C(=O)Nc1c(C)cccc1C (centres undefined) [Bupivacaine HCl] | 1.38 | 0.594 | 1.45 | 0.904 | 0.991 | 1.15
NS(=O)(=O)c1ccc(NC(=O)Nc2ccc(F)cc2)cc1 | 0.711 | 1.08 | 1.36 | 1.37 | 1.44 | 0.718
CNCCCC12CCC(c3ccccc31)c1ccccc12 [Maprotiline HCl] | 0.958 | 1.1 | 1.11 | 2.09 | 1.53 | 0.98
